Source: PubChem BioAssay
G9a inh: blocks human histone lysine methyltransferase G9a; Q96KQ7; 350,000 compounds, 8.8% hits; G9a H3K9 monomethylation, AlphaScreen, 2 h; Potency, µM (series often up to 102 µM), without a hit: top-dose activity, negative = inhibition, usual class: inhibitors; further: potency means the concentration at half of the fitted maximal effect; on the % scale 0 is the no-effect control and ±100 the full control effect; nearly all actives have a fitted effect of over 75% in size
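Readings reflect AlphaScreen signal from monomethyl-H3K9 antibody detection. HMT at 20 nM; substrate b-H3K9 500 nM; cofactor SAM 20 uM; 2 h RT reaction; compounds tested as titrations in qHTS with 15 min preincubation.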
PLK1 PBD inh: PLK1 (human) polo-box domain binding inhibition | Plk1 PBD binding of FITC phosphopeptide, fluorescence polarization | Potency, µM, inactives show max response, negative = inhibition, hits mostly inhibitors | 360,000 compounds, 2.8% hits; further: potency means the concentration at half of the fitted maximal effect; series mostly up to about 57 µM; on the % scale 0 is the no-effect control and ±100 the full control effect; nearly all actives have a fitted effect of over 65% in size
BAZ2B block: BAZ2B (human) inhibition; 360,000 compounds, 4.4% hits; AlphaScreen BAZ2B-H3K14Ac peptide displacement; AID 504333; Q9UIF8; Potency, µM (titrated, usually from 114 µM), inactives show top-dose activity change, negative = inhibition, usual class: inhibitors; further: potency means the concentration at half of the fitted maximal effect; on the % scale 0 is the no-effect control and ±100 the full control effect; nearly all actives have a fitted effect of over 60% in size
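Protein-peptide AlphaScreen: BAZ2B 50 nM, b-H3K14Ac 50 nM, 1x PBS pH 7.4 + 0.01% Tween-20. Preincubation 30 min RT; cpd 30 min RT (top 110 uM); beads 20 min RT, light-protected.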
HP1b binding inh: inhibitors of HP1-beta chromodomain binding to methylated histone tails; 390,000 compounds, 0.56% hits; AlphaScreen HP1-beta / biotin-H3K9me3 peptide binding; P83916; Potency, µM (titrated, usually from 114 µM), inactives show at the highest dose activity change, negative = inhibition, hits mostly inhibitors; further: potency means the concentration at half of the fitted maximal effect; nearly all actives have a fitted effect of over 70% in size
Target sequence (P83916 whole entry, looked up): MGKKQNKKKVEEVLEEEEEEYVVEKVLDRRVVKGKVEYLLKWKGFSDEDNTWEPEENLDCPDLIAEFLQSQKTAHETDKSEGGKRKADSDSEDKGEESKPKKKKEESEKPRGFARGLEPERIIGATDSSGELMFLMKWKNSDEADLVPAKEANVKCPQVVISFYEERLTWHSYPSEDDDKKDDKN
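HP1-beta protein (50 nM final) preincubated 30 min at room temperature with biotinylated H3(1-18)K9me3 peptide (50 nM) in PBS pH 7.4, 0.01% Tween-20, then compound added for 30 min. AlphaScreen streptavidin donor/nickel chelate acceptor beads (10 ug/mL final), 30 min dark, luminescence read.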
PI5P4Ka inh: inhibitors of human PI5P4K alpha; 330,000 compounds, 1.2% hits; max response, %; PI5P4Kalpha enzyme, ADP-Glo luminescence, 60 min; stronger effect = lower value; P48426; active means max response of -50% or lower; inconclusive means between -30% and -50%; inactive means -30% or higher; further: value at the top dose of about 77 µM; on the % scale 0 is the no-effect control and ±100 the full control effect
Target sequence (P48426 whole entry, looked up): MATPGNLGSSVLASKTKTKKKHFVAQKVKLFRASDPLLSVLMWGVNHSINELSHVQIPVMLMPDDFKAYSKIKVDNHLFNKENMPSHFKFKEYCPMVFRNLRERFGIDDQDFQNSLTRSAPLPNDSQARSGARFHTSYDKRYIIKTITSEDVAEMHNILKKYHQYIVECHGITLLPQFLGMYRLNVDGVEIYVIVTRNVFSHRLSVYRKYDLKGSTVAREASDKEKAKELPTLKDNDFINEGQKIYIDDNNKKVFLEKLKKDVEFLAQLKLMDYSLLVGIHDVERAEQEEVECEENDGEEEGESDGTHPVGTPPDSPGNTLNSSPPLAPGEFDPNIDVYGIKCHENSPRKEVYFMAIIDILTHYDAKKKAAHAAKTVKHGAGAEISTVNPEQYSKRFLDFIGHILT
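Single end-point luminescence (ADP-Glo) quantified ADP from PI5P4Kalpha turnover; ATP 5 microM final, 1 h at RT, 0.1% CHAPS and 0.28 mM EGTA in HEPES pH 7.4.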
JMJD2A Tudor: inhibitors of human JMJD2A Tudor domain; AlphaScreen JMJD2A-Tudor / H3K4me3 peptide binding; AID 504339; 390,000 compounds, 4.4% hits; Potency, µM (highest dose often 114 µM), inactives show at the highest dose activity change, negative = inhibition, most hits filed as inhibitors; further: potency means the concentration at half of the fitted maximal effect; on the % scale 0 is the no-effect control and ±100 the full control effect; nearly all actives have a fitted effect of over 50% in size
An asterisk follows results filed as active; u = inconclusive; x = not tested or not shown; [ ] = remark or other dose. Hits are enriched below; roughly 12% of the tested compounds scored in any of these assays. Unless noted, the call rests on the fitted dose curve; in most records, active means well fitted curve in the direction sought with a large enough effect; inconclusive means small, poorly fitted or top-dose-only effect, or another doubt; inactive means no such curve, though single readings can be large; an effect the other way counts as inactive or inconclusive.

SMILES	G9a inh	PLK1 PBD inh	BAZ2B block	HP1b binding inh	PI5P4Ka inh	JMJD2A Tudor
CCOC(=O)c1scc(-c2ccc(C)cc2)c1S(=O)(=O)N1CCN(c2ccccc2)CC1	-25.4%[59 µM]	x	u	34.1%	x	-25.3%
COc1ccc2c(c1)cc1c(=O)n(CC(=O)NC(C)C)nc(C)n12	6.3%[59 µM]	x	-1.3%	29.5%	x	-1.5%
CCOC(=O)c1cc(CC)sc1N1C(=O)CC(Sc2ncccc2C(=O)O)C1=O (stereo not drawn)	25.1µM*	-1.3%	-22.4%	53.5%	-5.1	-6.2%
O=C1NN=C(CSc2n[nH]c(=S)s2)CS1	2.51µM*	u	79.4µM*	-34.8%	-55.4*	17.8µM*
CSc1cccc(NC(=S)N2CCC(N(C)C3CCCCC3C)CC2)c1 (stereo not drawn)	50.1µM*	-11.4%	u	5.4%	-5.2	-21.5%
COc1ccc(C)c2sc(N(CCN(C)C)C(=O)/C=C/c3cccs3)nc12	x	1.2%	35.5µM*	2.7%	4.2	u
O=C1ON=C(c2ccccc2)/C1=C/c1ccco1	31.6µM*	1.06µM*	39.8µM*	12.3%	-21.2	-35.9%
N#CCc1ccc(Oc2ncccn2)cc1	12.6%[0.501 µM]	16.8µM*	0.3%	28.4%	u	-29.5%
CCc1nnc(NC(=O)CSc2nnc(-c3ccccc3O)o2)s1	x	23.8µM*	16.0%	u	6.6	-15.0%[11.4 µM]
CCOc1ccccc1N1CCN(C(=S)NCc2ccco2)CC1	50.1µM*	-11.7%	-33.8%	-32.4%	-15.5	-33.6%
CCCn1c(/N=C/c2c[nH]c3ccccc23)nc2ccccc21	9.2%[12.7 µM]	-9.4%	u	-32.2%	x	63.1µM*
c1ccc(-c2cc(N3CCOCC3)nc3ccccc23)cc1	4.47µM*	0.0%	50.1µM*	8.7%	x	3.16µM*
COc1ccccc1NS(=O)(=O)c1cc(NC(=O)c2ccccc2[N+](=O)[O-])ccc1N1CCOCC1	x	u	x	-18.8%[57 µM]	-0.5	-21.4%
CCOC(=O)CN(C(=O)CSc1nnc(CNc2ccc(C)cc2C)o1)c1ccccc1	-8.0%[59 µM]	-7.7%	50.1µM*	-9.9%	2.4	u
CC1(C)C(=O)Nc2ccccc2N1C(=O)COC(=O)CNS(=O)(=O)c1ccc(F)c(F)c1F	-4.3%[59 µM]	-8.1%	-4.1%	55.1%	-27.5	-20.0%
CC1(C)OC2C(CO)OC(n3cnc4c(=S)nc(N)[nH]c43)C2O1 (stereo not drawn)	x	u	x	x	-22.9	x
C=C(C)C(=O)Nc1cccc(C2=NOC3(C2)C[C@@H](C(N)=O)N(C(=O)CCCCC)C3)c1 (stereo partly drawn)	u	11.9µM*	1.41µM*	1.58µM*	u	1.78µM*
CCc1ccccc1OCC(=O)Nc1ccc(S(=O)(=O)Nc2nc(C)cc(C)n2)cc1	u	x	-5.1%	24.2%	x	-16.5%
O=[N+]([O-])c1c(NCCCO)cc(Sc2ccc(Cl)cc2)c2nonc12	u	2.38µM*	-4.0%	22.5%	-5.2	-24.8%
Cc1ccc(C(=O)Nc2ccccc2C(=O)O)cc1S(=O)(=O)NC1CCCCC1	70.8µM*	-22.4%	56.2µM*	23.7%	-11.7	-20.5%
Brc1ccc(C=Nc2ccc(Nc3ccccc3)cc2)s1	8.91µM*	7.9%	39.8µM*	u	26.0	28.2µM*
CN(Cc1ccccc1)C(=S)Nc1ccc(OC(F)F)cc1	-9.6%[59 µM]	-4.7%	7.9%	33.4%	0.5	2.8%
COc1cccc(/C=C/C(=O)OCC(=O)Nc2cccc(S(=O)(=O)N3CCCCC3)c2)c1OC	70.8µM*	1.8%	-3.0%	22.6%	1.6	-23.3%
COc1ccccc1NC(=O)COC(=O)c1c(NC(C)=O)sc(C)c1C	x	-1.5%	x	x	6.4	x
COCCCN1C(=O)c2ccc(C(=O)OCC(=O)N(CCC#N)c3cc(C)cc(C)c3)cc2C1=O	-35.7%	-2.3%	3.3%	23.5%	9.4	-9.7%
SMILES	G9a inh	PLK1 PBD inh	BAZ2B block	HP1b binding inh	PI5P4Ka inh	JMJD2A Tudor
CCc1nc2ccc(C(=O)Nc3ccc(OC)c(OC)c3)cn2c1N(C)CCC(C)C	x	-4.3%	x	x	0.1	x
COc1ccc(-n2c(=O)c3c4c(sc3n(CC(=O)C(C)(C)C)c2=O)CCCC4)c(OC)c1	u	x	-21.3%	10.1%	x	-28.0%
COc1ccc(N2CCN(c3oc(/C=C/c4cc(OC)c(OC)c(OC)c4)nc3C#N)CC2)cc1	u	x	u	-9.1%	x	u
O=C(Nc1ccc2c(c1)OCCO2)C(c1ccnc2ccccc12)N1CCN(C/C=C/c2ccccc2)CC1 (stereo not drawn)	x	-2.7%	x	x	8.4	x
CCOc1ccc(Br)cc1S(=O)(=O)Nc1ccccc1N1CCOCC1	12.4%[59 µM]	3.3%	-4.3%	45.4%	5.4	2.5%
CC1(C(=O)Nc2cccc3c2CCCC3)CCN1C(=O)Cc1ccccc1Cl (stereo not drawn)	x	-7.2%	x	x	16.1	x
Cc1cccc(-c2c3c(=O)n(C)c(=O)n(C)c3cn2CCO)c1	22.4µM*	-13.4%	7.9%	47.8%	-2.9	-15.6%
CSc1cccc(NC(=O)C2CCN(S(=O)(=O)c3ccc4[nH]c(=O)ccc4c3)CC2)c1	4.9%[59 µM]	x	2.5%	18.1%[57 µM]	x	-19.0%
Nc1c(Cl)cc(C2=NCCn3c2c2ccccc2[n+]3[O-])cc1Cl	u	0.5%	u	44.8%	0.4	3.55µM*
CCC1OC(=O)C(C)[C@@H](O[C@H]2C[C@@](C)(OC)C(O)C(C)O2)C(C)[C@@H](O[C@@H]2OC(C)CC(N(C)C)C2O)[C@](C)(O)CC(C)/C(=N\OCOCCOC)[C@H](C)C(O)[C@]1(C)O (stereo partly drawn)	-2.1%[2.33 µM]	x	x	x	x	x
Cc1ccc2c(c1)N(C(=O)CCC(=O)NCCN1CCOCC1)CCO2	20.8%	-5.0%	-17.1%	55.5%	1.9	-4.2%
Cc1cc(-c2nnc(SCC(=O)Nc3nccs3)o2)no1	36.3%[12.7 µM]	-13.7%	20µM*	24.0%	-20.8	39.8µM*
O=c1cc(CN2CCc3ccccc3C2)nc2sccn12	79.4µM*	-2.3%	6.6%	41.9%	-2.5	-5.6%
COc1ccc(-c2cc(C(F)F)n3ncc(C(=O)Nc4c(C)n(C)n(-c5ccccc5)c4=O)c3n2)cc1	-4.1%	-27.1%	-8.3%	18.5%	-2.1	0.0%[11.4 µM]
CC(=O)Oc1ccc(Cl)cc1/C=C/c1ccc2ccccc2n1	104.1%[59 µM]	-13.4%	58.5%	222.8%	12.6	73.8%
O=C(O)c1cc([N+](=O)[O-])ccc1Nc1ccccc1	21.8%[59 µM]	-5.5%	-16.8%	-11.2%	5.5	-17.0%
CCCCn1nc(C(=O)Oc2ccc3c(C)cc(=O)oc3c2)c2ccccc2c1=O	2.82µM*	-9.7%	-1.0%	44.7%	-18.1	-12.8%
